ChEMBL document CHEMBL3988442, “University of Dundee, Small-Polar-MMV Screening Library” (2021)

These compounds were tested against AMP-activated protein kinase, AMPK (Homo sapiens) (UniProt P54646+O43741+P54619+Q9UGJ0+Q9Y478+Q13131+Q9UGI9) (assay: AMP-dependent Kinase enzyme assay. An in vitro enzyme assay that detects ADP turnover that is directly proportional to AMPK activity. This uses naive AMPK that is activated during the assay with MK-8722). Conditions: 30 µM.
Format: functional
Design: scale not given: direction of the effect not stated beside the values
`Cc1cccc(C)c1Oc1ncccc1CNC(=O)C1COC(=O)N1` (stereo not given) gave a Percent Effect of -10.7%. With `COc1ccc(C2CCN(S(=O)(=O)CCCC#N)CC2)cc1` the Percent Effect was -2.21%. `CC(C)OCCN1CCC(Nc2ncccn2)CC1` showed a Percent Effect of -1.19%. `O=C1CCCCCN1Cc1nc(C2(c3ccc(F)cc3)CCOC2)no1` (stereo not given) showed a Percent Effect of 8.29%. Compound `CCNC(=O)c1ccc(NC(=O)N(C)Cc2cc(C)on2)c(C)c1` has a Percent Effect of 10.2%. Compound `CCN1CCN(C(=O)C2CCOC2)c2ccccc21` (stereo not given) has a Percent Effect of -4.37%. For `COc1ccc(OC)c(C(C(=O)O)N2CCSCC2)c1` (stereo not given), the Percent Effect was 0.166%. `CCN(CCOC)C(=O)c1ccc2c(c1)nc(N1CC[C@H](O)C1)n2C` showed a Percent Effect of 3.21%. Compound `CCCC1COCCN1Cc1ccc(NC(C)=O)cc1` (stereo not given) has a Percent Effect of -4.72%. `CCn1nc(C)c(NC(=O)CN(C)C(C)c2nccs2)c1C` (stereo not given) showed a Percent Effect of -6.11%. With `Cc1nc(COc2ccc(S(=O)(=O)N(C)C)cc2)sc1C` the Percent Effect was 5.76%. Work on `CCc1c(C)nc2cc(-c3nccn3C)nn2c1N1CCCC(CO)C1` (stereo not given) yielded a Percent Effect of 26%. Work on `CC(CC(F)(F)F)NCc1ccccc1-n1ccnc1` (stereo not given) yielded a Percent Effect of -3.96%. `O=C(c1cncc(NCC2COc3ccccc3C2)n1)N1CCCCC1` (stereo not given) was tested, and the Percent Effect was 16.5%. With `COCCNC(=O)N1CCN(c2cc(F)ccc2F)CC1` the Percent Effect was 7.95%. `COCCn1ccnc1C1CCN(C(=O)CSc2nnc(C)o2)CC1` gave a Percent Effect of -0.22%. For `CN(C)Cc1nc(C(=O)N2CCCC(COc3ccc(F)cc3)C2)cs1` (stereo not given), the Percent Effect was 8.59%. `CNc1ccc(C2CN(c3cc(C)ncn3)CCO2)nc1` (stereo not given) gave a Percent Effect of 10.8%. With `NC(=O)C1CCCN1Cc1nccn1CC(F)(F)F` (stereo not given) the Percent Effect was 1.35%. With `Cc1nn(C2CCCCC2)c2nc(C(C)(C)CN3CCOCC3)[nH]c12` the Percent Effect was 12%. In the case of `CSC1(CNC(=O)N(C)Cc2ccc(C)s2)CCOCC1`, the Percent Effect is reported as -2.72%. `Cc1cc(CNC(=O)c2cc(NC(=O)C(C)C)ccc2Cl)no1` was tested, and the Percent Effect was 4.16%. `Cc1cc(C)n(C2CN(Cc3nc4cc(Cl)ccc4n3C)C2)n1` showed a Percent Effect of 3.42%. `CN1CC2(CCCN(CCOCc3ccccc3)C2)OC1=O` (stereo not given) showed a Percent Effect of -1.54%. In the case of `COc1nc2c(cc1C(=O)NC(C)Cc1cc(C)n[nH]1)CCC2` (stereo not given), the Percent Effect is reported as -15.8%. `CC(c1ccc(F)cc1F)N1CCN(CCN2CCCC2=O)CC1` (stereo not given) was tested, and the Percent Effect was -18%. With `CC(C(=O)NC1(C#N)CCCCC1)N1CCc2c(ncn2C)C1` (stereo not given) the Percent Effect was -9.22%. `CCc1n[nH]c(C(=O)N2CCC3(CCCN(CCOC)C3=O)C2)c1C` (stereo not given) gave a Percent Effect of 6.73%. Compound `CSC1(CNC(=O)NCc2sccc2C)CCOCC1` has a Percent Effect of -1.64%. For `CCNC(=O)c1ccc(NC(=O)N(C)Cc2cc(C)on2)cc1`, the Percent Effect was 16.8%. In the case of `Cc1occc1C(=O)N1CCCC(C2=Nc3ccccc3S(=O)(=O)N2)C1` (stereo not given), the Percent Effect is reported as 14.4%. Work on `Cc1ccc(N(CCC#N)C(=O)CCc2cscn2)cc1C` yielded a Percent Effect of -7.79%. With `Cn1cccc1CN(C(=O)CC(CC(=O)O)c1cccs1)C1CC1` (stereo not given) the Percent Effect was -2.3%. For `O=C(Cc1c(F)cccc1Cl)Nc1cccc(N2CCCC2)c1`, the Percent Effect was -5.51%. With `Cc1cnc(C(NC(=O)NCc2nc(C3CC3)no2)C2CC2)s1` (stereo not given) the Percent Effect was 0.145%. `N#Cc1cccc(NC(=O)N[C@H](CO)Cc2ccc(O)cc2)c1` was tested, and the Percent Effect was 6.46%. With `CN(CCc1ccccc1)c1cnn(C)c(=O)c1Br` the Percent Effect was 7.95%. In the case of `CC(C)Oc1cccc(F)c1C(C(=O)O)N1CCCN(C)CC1` (stereo not given), the Percent Effect is reported as 3.49%. With `CC(C)(C)NC(=O)C1CCCCN1Cc1nccn1CC(F)(F)F` (stereo not given) the Percent Effect was -2.34%. With `CC(C)Oc1ccccc1CNC(=O)N(C)CC(F)F` the Percent Effect was 1.53%.
